# According to PubChem BioAssay AID651602 (The Scripps Research Institute Molecular Screening Center, 2012):
# “And” between values parts separate entries of the source, which are not always exact repeats. Identical values can stand only once. Among all 360,000 compounds or so, about 950 (0.26%) were called active. This is one part of a sample in which actives are shown more often than they occur. A number with no mark means an inactive call. Rule as the data show it: active = inhibition above about 11%; inactive = the rest.
# Test: growth loss of phage-infected E. coli, primary screen, RecBCD inhibitor project, absorbance, with phage, HTS (AID 651602)
# Conditions: at 11.9 µM, hits give high values
row,SMILES,inhibition
1,CCOc1ccccc1C(=O)N1CCC[C@@H]1C(=O)N1CCC[C@H]1C(=O)NCc1ccccc1,2.4%
2,O=C(Nc1ccc(Br)cn1)c1ccc([N+](=O)[O-])cc1Cl,1.57%
3,COc1ccc(-c2ccccc2C2Cc3nnccc3CN2C(=O)Nc2ccccc2)cc1 (centres undefined),3.48%
4,CCCCCCn1cc(C(=O)O)c(=O)c2cc(F)c(N3CCCCC3)cc21,1.18%
5,CCOc1ccc(N(CC(=O)Nc2ccccc2F)S(=O)(=O)c2c(C)[nH]c(=O)[nH]c2=O)cc1,3.53%
6,COC(=O)c1c(-c2ccc(OC)cc2)c2c(c3c4cc(OC)ccc4n(S(=O)(=O)c4ccc(F)cc4)c13)C(=O)N(C)C2,2.25%
7,CO/N=C(\C(=O)N[C@@H]1C(=O)N2C(C(=O)O)=C(COC(C)=O)CS[C@H]12)c1csc(N)n1 (stereo in doubt),101% (active) and 100% (active) and 99.7% (active)
8,CN1C(=O)C2CC(O)C(SC3CC4C(=O)N(C)C(=O)C4CC3O)CC2C1=O (centres undefined),5.11%
9,O=C(CSc1ccc(-c2ccccn2)nn1)Nc1ccccc1,12.9% (active)
10,COc1cccc(CNC(=O)[C@H]2CCCN2C(=O)[C@H]2CCCN2C(=O)c2ccc(F)cc2)c1,1.78%
11,C=CC[C@]12C[C@@]3(O[C@H](c4ccc(C(F)(F)F)cc4)N=C3C[C@H](c3ccc(OC)cc3)[C@H]1C)N(C1CCN(Cc3ccccc3)CC1)C2=O,6.28%
12,NC1=NC(=O)C(Cc2cccc(Cl)c2Cl)S1 (centres undefined),14.8% (active)
13,Cc1cc(Br)cn2c(Cc3ccccc3C(F)(F)F)c(-c3ccc(C#N)cc3)nc12,4.55%
14,CCCCCCCCN1C(=O)[C@@H](CC(=O)NCc2ccccc2)C[C@@]2(C(=O)OC)C1=C[C@H](C(C)(C)C)O[C@@H]2C,1.01%
15,COC(=O)[C@]12C[C@H](CC(=O)NCc3ccc(OC)c(OC)c3)C(=O)N(Cc3ccccc3)C1=C[C@H](C(C)C)O[C@@H]2C1CC1,0.85%
16,C=CC1=CCN(S(=O)(=O)C(C)(C)C)[C@@H]1CCO,1.03%
17,CN1CCCc2nc(-c3ccccc3)ccc21,2.87%
18,COc1ccc(CNS(=O)(=O)c2cc(Br)ccc2Br)cc1,0.71%
19,COC(=O)[C@]12C[C@H](CC(=O)NCc3ccccc3)C(=O)N(CCC3=CCCCC3)C1=C[C@H](C(C)(C)C)O[C@@H]2C,1.16%
20,Cc1ccc(N)cc1CN1CCN(c2ncc(Cc3ccccc3)cn2)CC1,1.25%
21,CCOC(=O)C1=C(CSc2nnnn2C)N(C)C(=O)NC1c1ccccc1 (centres undefined),3.2%
22,O=C(NCc1ccccc1)[C@@H]1CCCN1C(=O)[C@H]1CCCN1C(=O)c1cccc(Cl)c1,1.16%
23,CC(C)(C)C(c1nc2ccccc2[nH]1)n1c(Cc2csc3ccccc23)nc2ccccc21 (centres undefined),-0.16%
24,O=C(CC(O)(C(F)(F)F)C(F)(F)F)Nc1ccc(Cl)c(Cl)c1,15.6% (active)
25,O=C(NN=Cc1ccco1)C(=O)Nc1ccc(Cl)c([N+](=O)[O-])c1,1.23%
26,O=C(NCc1ccccc1)[C@H]1CCCN1C(=O)[C@H]1CCCN1C(=O)N1CCOCC1,1.72%
27,CN(C)C(=O)N1CCN(C(=O)[C@@H](Cc2ccccc2)NC(=O)[C@H]2O[C@@H](n3ccc(N)nc3=O)[C@H](O)[C@@H]2O)CC1,1.56%

row,SMILES,inhibition
1,CN1C(=O)C(Br)(Br)CC1c1cccnc1 (centres undefined),2.07%
2,COC(=O)[C@]1(Cc2ccccc2)NC=C(C(=O)c2ccccc2)[C@@H]1c1cccc(OC)c1,0.08%
3,O/N=C1\CC2(Cc3nonc31)OCCO2,0.95%
4,COc1cccc(NC(=O)N(C)C[C@@H]2OCc3cn(nn3)CCCC(=O)N([C@@H](C)CO)C[C@H]2C)c1,1.68%
5,CC(=O)NN1C(=O)c2ccccc2NC1c1ccccc1 (centres undefined),-1.19%
6,CC1CCN(C(=O)c2ncn3c2C(=O)N[C@@H](C)C3)CC1,0.88%
7,CC(c1cccnc1)N(CCN(C)C)C(=O)Nc1ccc(Cl)c(Cl)c1 (centres undefined),1.6%
8,CCOC(=O)N1CCN(C(=O)C[C@H]2C[C@@]3(C(=O)OC)C(=C[C@H](C4CCCC4)O[C@@H]3C)N(Cc3ccccc3)C2=O)CC1,-1.47%
9,COc1cccc(/C=N/Nc2ncc(C(F)(F)F)cc2Cl)c1O,24.4% (active)
10,CC(C)c1ccc(NC(=O)CCN2C(=O)c3ccc([N+](=O)[O-])cc3C2=O)cc1,-0.16%
11,O=C(C(=O)N1CCC(CNC(=O)c2cccnc2Cl)CC1)c1cccs1,2.71%
12,COc1cccc(-c2cnc(C(O)c3ccccc3OC)[nH]2)c1 (centres undefined),-1.64%
13,COc1ccc2c(c1)c(=Cc1ccc(N(C)C)cc1)c1cc(-c3ccccc3)[n+](C)n12,23.7% (active)
14,COC(=O)[C@]12C[C@H](CC(=O)N3CCN(C(=O)C4CC4)CC3)C(=O)N(Cc3ccc4c(c3)OCO4)C1=C[C@H](C(C)(C)C)O[C@@H]2C,2.87%
15,C[C@H]1[C@H](c2ccccc2)Oc2cc(Br)ccc2S(=O)(=O)N1Cc1cccc(F)c1,1.98%
16,CC1(C)OC(=O)C2=C(CC(CCc3ccccc3)OC2c2ccc(Cl)cc2)O1 (centres undefined),0.56%
17,CCn1cc(S(=O)(=O)c2cccc(C)c2)c(=O)c2cc(F)c(N3CCN(C)CC3)cc21,0.96%
18,CC(=O)NC(c1cccs1)c1cc(Br)c2cccnc2c1O (centres undefined),18.8% (active)
19,COCc1[nH]nc2c1C(c1ccccc1)N(c1ccccc1)C2=O (centres undefined),1.43%
20,Nc1nonc1-n1nnc(C(=O)N/N=C/c2cc(Br)ccc2O)c1CSC1=NCCS1,11.6% (active)
21,CC1(C(=O)NS(=O)(=O)c2ccccc2)CCN1C(=O)C/C=C/c1ccccc1 (centres undefined),13.4% (active)
22,COc1ccc(-c2ccc3c(n2)CCCN3S(=O)(=O)c2ccc(C)cc2)cc1,4.42%
23,O=C(Nc1cc(-c2ccccc2)nn1-c1ccccc1F)c1ccc([N+](=O)[O-])cc1,3.65%
24,C[C@@H]1ON(C)[C@H]2C[C@H]3c4cc(N5CCOCC5)ccc4CCN3C[C@@H]12,1.27%
25,C=CCN1C(=O)N(Cc2ccccc2)c2ccccc2S1(=O)=O,1.27%
26,C=CCN=C1NC(c2cccc(C(F)(F)F)c2)C(C(=O)OC)=C(C)N1C (centres undefined),2.4%
27,CCOC(=O)Cn1c2c(n(-c3ccc(F)cc3)c1=O)C=C(c1ccccc1)[C@@H](C)C(C(=O)N(C)C1CCCCC1)=C2,3.33%

row,SMILES,inhibition
1,CC1CCN(C(=O)Cn2cc(C(=O)c3ccco3)c3ccccc32)CC1,2.64%
2,CC[C@H](C)[C@H]1CNC(=O)C(=O)N1CC1CCN(CCc2ccc(OC)c(OC)c2)CC1,1.03%
3,COC(=O)[C@]12C[C@H](CC(=O)NCCC(C)C)C(=O)N(CCc3ccc(OC)c(OC)c3)C1=C[C@H](C(C)(C)C)O[C@@H]2C,4.73%
4,Nc1ncnc2c1ncn2[C@@H]1O[C@H](C(=O)N[C@@H](CCc2ccccc2)C(=O)N2CCCN(Cc3cccs3)CC2)[C@@H](O)[C@H]1O,2.53%
5,O=C(NN=Cc1ccccc1O)NN=Cc1ccccc1O,12.4% (active)
6,COCCNC(=S)N(C)[C@H]1C[C@H]2c3[nH]c4ccccc4c3CCN2C[C@H]1[C@H](C)O,0.63%
7,COC(=O)[C@]12C[C@H](CC(=O)NCCc3ccccc3OC)C(=O)N(Cc3ccccc3)C1=C[C@H](C(C)C)O[C@@H]2C1CC1,1.94%
8,COc1cccc(CC(=O)N2CCN(C(=O)C(=O)c3cccc(C(F)(F)F)c3)CC2)c1,0.39%
9,CCOc1ccc(C(CCc2ccccc2)NC(=O)c2ccc(OC)c(OC)c2)cc1OCC (centres undefined),-0.08%
10,N#Cc1cccc(C(=O)NCC2CCN(C(=O)C(=O)c3cc4ccccc4o3)CC2)c1,1.78%
11,CC(C)=CC(=O)Nc1nnc(-c2ccc(F)cc2)s1,1.99%
12,N#Cc1ccccc1NC(=O)COc1c(Br)cc(Br)c2cccnc12,-0.78%
13,O=C(NS(=O)(=O)c1cccs1)[C@H]1O[C@@H](n2ccc(=O)[nH]c2=O)[C@H](O)[C@@H]1O,3.33%
14,O=c1ccc2c(-c3ccccc3S(=O)(=O)O)c3ccc(O)c(O)c3oc-2c1O,12.7% (active)
15,CCNC(=S)N(CCc1c(C)[nH]c2ccc(C)cc12)Cc1ccco1,13.2% (active)
16,COc1ccc(OC)c(Cc2cnc3nc(N)nc(N)c3c2C)c1,82.4% (active)
17,COc1c(N2CCN(C(=S)Nc3ccccc3F)C(C)C2)c(F)cc2c(=O)c(C(=O)O)cn(C3CC3)c12 (centres undefined),99.2% (active)
18,O=C(COC(=O)COc1cc(Cl)c(Cl)cc1Cl)NC1CC1,3.17%
19,CC1CN(C(=S)Nc2ccccc2F)CC(C)O1 (centres undefined),2.38%
20,COCc1cc(N2CCN(C(=O)OC(C)(C)C)C[C@@H]2C)ccc1N1CCN(Cc2ccccc2)[C@H](C)C1,-2.53%
21,NC(=O)NCCCC(=O)O,3.55%
22,Cc1ccc(-c2cnc(C(O)c3cc(Cl)cc(Cl)c3)[nH]2)cc1 (centres undefined),17.1% (active)
23,Cc1cccc(-c2cnc(C(O)c3cc(C)cc(C)c3)[nH]2)c1 (centres undefined),9.2%
24,O=C1c2ccccc2NC(c2ccc(-c3cccc(Cl)c3)o2)N1O (centres undefined),21% (active)
25,Clc1cccc2c1C1CC2CCN1Cc1ccccc1 (centres undefined),2.92%
